The target of test [1] is Cellular tumor antigen p53 (Homo sapiens) (UniProt P04637). Kind of test: TOX21_p53_BLA_p2_ratio: Tox21 HCT-116 p53 Agonism Beta-lactamase Assay, Ratio, Phase 2 (AID 2283592). The procedure, abridged: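 Ratio endpoint: beta-lactamase cleavage of CCF4-AM, blue (460 nm) over green (530 nm). HCT116 reporter line; 16 h treatment, 37C; substrate 2 h RT.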
Test [2] is described as follows: TOX21_p53_BLA_p3_viability: Viability Assessment in the Tox21 HCT-116 p53 Agonism Beta-lactamase Assay, Phase 3 (AID 2283593).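 Further: cells exposed to compound for 16 h before reading.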 In a few lines:
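HCT-116 cells (4000/well) rested 5 h at 37C, then got DMSO compounds by pin tool (217-fold dilution) for 16 h at 37C, 5% CO2. After the bla read, CellTiter-Glo was added and luminescence read at 30 min, room temperature.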

Test [3] deals with Cellular tumor antigen p53 (Homo sapiens) (UniProt P04637). Kind of test: TOX21_p53_BLA_p3_ratio: Tox21 HCT-116 p53 Agonism Beta-lactamase Assay, Ratio, Phase 3 (AID 2283596). The procedure, abridged:
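Cells were seeded at 4000/well, rested 5 h at 37C, then dosed with DMSO compound solutions (217-fold dilution) for 16 h. CCF4-AM substrate was loaded for 2 h at room temperature, and the 460/530 nm emission ratio was fitted for gain of signal versus DMSO.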

Test [4] is described as follows: TOX21_p53_BLA_p4_viability: Viability Assessment in the Tox21 HCT-116 p53 Agonism Beta-lactamase Assay, Phase 4 (AID 2283597).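 Further: hits lower the luminescence signal meaning cytotoxicity.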 In a few lines:
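Cytotoxicity was inferred from loss of CellTiter-Glo luminescence. HCT116 cells had been dosed with compounds after 5 h plating, incubated 16 h at 37C and 5% CO2, and exposed to the CCF4-AM substrate for 2 h.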

The target in test [5] is Cellular tumor antigen p53 (Homo sapiens) (UniProt P04637). Kind of test: TOX21_p53_BLA_p5_ratio: Tox21 HCT-116 p53 Agonism Beta-lactamase Assay, Ratio, Phase 5 (AID 2283599). The procedure, abridged:
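HCT-116 cells carrying a p53-inducible beta-lactamase reporter were seeded at 4000 cells/well and dosed after 5 h with compound in DMSO (217-fold dilution). After 16 h at 37C, CCF4-AM substrate was added for 2 h, and the 460/530 nm emission ratio was scored as gain-of-signal versus DMSO.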

Test [6] can be described thus: TOX21_p53_BLA_p5_viability: Viability Assessment in the Tox21 HCT-116 p53 Agonism Beta-lactamase Assay, Phase 5 (AID 2283600). In a few lines: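 Luciferase-coupled ATP quantitation of cells treated for 16 h (37C, 5% CO2) with test chemicals delivered in DMSO via a 217-fold dilution; 4000 cells/well; reagent incubated 30 min at room temperature before luminescence reading.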

The target in test [7] is Cellular tumor antigen p53 (Homo sapiens) (UniProt P04637). Kind of test: TOX21_p53_BLA_p4_ratio: Tox21 HCT-116 p53 Agonism Beta-lactamase Assay, Ratio, Phase 4 (AID 2283601). In a few lines:
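HCT116 cells carrying an inducible beta-lactamase reporter were plated at 4000 cells/well, rested 5 h, then exposed to compounds in DMSO (217-fold dilution) for 16 h at 37C. CCF4-AM substrate was loaded 2 h at room temperature; 460/530 nm emission ratio scored gain-of-signal versus DMSO.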

The nature of test [8]: TOX21_TRB_BLA_Antagonist_Followup_viability: Viability Assessment in the Tox21 Thyroid Hormone Receptor beta Antagonism Beta-lactamase (BLA) Follow-Up Assay (AID 2283961). The procedure, abridged: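 HEK293T cells stably expressing GAL4-DBD/human TRβ-LBD with UAS-bla reporter, 3,000 cells/well in phenol red-free DMEM, 2% charcoal-stripped FBS. Compounds at 11 concentrations in triplicate, 18 h at 37C/5% CO2; viability by CellTiter-Glo luminescence after 30 min at room temperature.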

Test [9] is described as follows: TOX21_TR_RXR_BLA_Antagonist_Followup_viability: Viability Assessment in the Tox21 Thyroid Hormone Receptor beta Retinoid X Receptor alpha (RXRa) Antagonism Beta-lactamase (BLA) Follow-Up Assay (AID 2283979). The procedure, abridged: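 RXRa-UAS-bla HEK293T cells seeded 2,500/well in phenol red-free DMEM with 2% charcoal-stripped FBS, attached 5 h, then exposed to compounds at 11 concentrations in triplicate for 16 h at 37C/5% CO2. Viability read by CellTiter-Glo ATP luminescence; bidirectional fit versus DMSO.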

Test [10] in a line: CCTE_Padilla_ZF_144hpf_TERATOSCORE: (Legacy) CCTE's 144 Hour Post-fertilization zebrafish Assay Teratoscore, Padilla Lab (AID 2283679; active means hit-call score of the fitted dose curve at least 0.9, where 1 is the maximum; inactive means score below 0.9;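 further: zebrafish embryos with chorions exposed by immersion from 6-8 hpf to 5 dpf with daily renewal; teratogenicity score from eye scoring of death hatching and malformations at 144 hpf; higher score means more developmental defects relative to DMSO baseline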). The procedure, abridged:
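Larvae scored by eye at 144 hpf for death, hatching and malformations after a day in clean Hanks'. Before that, daily-renewed exposure at 80 uM (0.4% DMSO, 26C) from roughly 6-8 hpf through 5 dpf, 4 embryos per chemical.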

Test [11] in a line: CCTE_Shafer_MEA_dev_firing_rate_mean: CCTE's Neural Network Formation Assay for Mean Firing Rate, Shafer Lab (AID 2284031; active means hit-call score of the fitted dose curve at least 0.9, where 1 is the maximum; inactive means score below 0.9;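 further: curve fitted for loss of firing so AC50 reflects decreased mean firing rate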). The procedure, abridged:
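Spike frequency (spikes/recording length, averaged over active electrodes) was recorded on days 5, 7, 9 and 12 and collapsed to AUC; rat cortical cultures received compound continuously over 12 days of network development.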

Test [12] can be described thus: CCTE_Shafer_MEA_dev_per_burst_spike_percent: CCTE's Neural Network Formation Assay for Percent of Spikes in a Burst, Shafer Lab (AID 2284032; active means hit-call score of the fitted dose curve at least 0.9, where 1 is the maximum; inactive means score below 0.9;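 further: fitted as a decrease in burst spike percentage below DMSO baseline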). The procedure, abridged:
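Value is trapezoidal AUC over recordings on days 5, 7, 9 and 12 of the well-mean fraction of spikes falling in single-electrode bursts; rat cortical cultures exposed continuously from plating, treatment renewed DIV 5 and 9, fitted downward against DMSO.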

Test [13] in a line: CCTE_Shafer_MEA_dev_active_electrodes_number: CCTE's Neural Network Formation Assay for Number of Active Electrodes, Shafer Lab (AID 2284040).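 Further: potency for loss of active electrodes versus DMSO so lower counts are hits.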 The procedure, abridged:
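Counts electrodes per well firing at least 5 spikes/min, recorded on days 5, 7, 9 and 12 in rat cortical cultures dosed continuously from plating (treatment refreshed DIV 5, 9). Value is the area under the curve over recordings, fitted downward relative to DMSO.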

Test [14] can be described thus: CCTE_Shafer_MEA_dev_burst_rate: CCTE's Neural Network Formation Assay for Burst Rate, Shafer Lab (AID 2284042; active means hit-call score of the fitted dose curve at least 0.9, where 1 is the maximum; inactive means score below 0.9;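 further: potency for loss of burst rate below DMSO control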). The procedure, abridged:
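Primary rat cortical neurons on PEI-coated 48-well MEA plates (laminin added with cells at plating) (16 electrodes/well), exposed from plating to day 12, dosing renewed at DIV 5 and 9. Burst rate averaged over active electrodes, recorded DIV 5, 7, 9, 12, summarized as AUC; loss versus DMSO.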

Test [15] can be described thus: CCTE_Shafer_MEA_dev_bursting_electrodes_number: CCTE's Neural Network Formation Assay for Number of Bursting Electrodes, Shafer Lab (AID 2284043).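 Further: potency is for loss of bursting electrodes relative to DMSO.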 The procedure, abridged:
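Counted: electrodes with burst rate ≥1 per 2 min in each well. Cells: primary rat cortex, 1.5 x 10^5/well, on 16-electrode MEA wells. Exposure: DIV 0–12, compound renewed DIV 5 and 9. Recording days 5, 7, 9, 12; AUC vs DMSO baseline.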

Test [16] is described as follows: CCTE_Shafer_MEA_dev_per_burst_interspike_interval: CCTE's Neural Network Formation Assay for Burst Interspike Interval, Shafer Lab (AID 2284044; active means hit-call score of the fitted dose curve at least 0.9, where 1 is the maximum; inactive means score below 0.9;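 further: potency for a decrease of within-burst interspike interval below DMSO level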). In a few lines: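 Rat cortical primary cultures, 16 electrodes/well; compound from plating, renewed with full media change DIV 5 and 9. Spikes via adaptive detector; per-burst ISI well-mean over active bursting electrodes; AUC of DIV 5/7/9/12 recordings; loss-direction fit vs DMSO.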

A short description of test [17]: CCTE_Shafer_MEA_dev_burst_duration_mean: CCTE's Neural Network Formation Assay for Mean Burst Duration, Shafer Lab (AID 2284045; active means hit-call score of the fitted dose curve at least 0.9, where 1 is the maximum; inactive means score below 0.9). The procedure, abridged: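 Network-formation assay in primary rat cortical neurons; treatment spans twelve days of development. Mean burst duration per well is integrated by trapezoidal AUC and fitted in the loss-of-signal direction against DMSO baseline.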

The nature of test [18]: CCTE_Shafer_MEA_dev_interburst_interval_mean: CCTE's Neural Network Formation Assay for Mean Interburst Interval, Shafer Lab (AID 2284046; active means hit-call score of the fitted dose curve at least 0.9, where 1 is the maximum; inactive means score below 0.9;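 further: well-mean interburst interval of bursting electrodes as AUC over four recording days; curve fitted for decrease in interburst interval relative to DMSO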). The procedure, abridged:
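Recordings on days 5, 7, 9 and 12 give well-mean interburst interval across actively bursting electrodes, summarized as area under the curve. Cultures: rat cortical neurons, continuous exposure from day 0, compound renewed at feeds; decrease analyzed versus DMSO.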

Test [19] can be described thus: CCTE_Shafer_MEA_dev_inter_network_spike_interval_mean: CCTE's Neural Network Formation Assay for Mean Inter-network Spike Interval, Shafer Lab (AID 2284047; active means hit-call score of the fitted dose curve at least 0.9, where 1 is the maximum; inactive means score below 0.9;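 on AC50: potency for a decrease in mean inter-network spike interval below DMSO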). The procedure, abridged:
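Primary rat cortical neurons on 16-electrode MEA wells, exposed from plating day 0 through DIV 12, compound renewed at DIV 5 and 9 media changes. Mean interval between network-spike peaks recorded DIV 5, 7, 9, 12; collapsed as trapezoidal AUC, fitted downward versus DMSO.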

Test [20] in a line: CCTE_Shafer_MEA_dev_network_spike_number: CCTE's Neural Network Formation Assay for Number of Network Spikes, Shafer Lab (AID 2284048; active means hit-call score of the fitted dose curve at least 0.9, where 1 is the maximum; inactive means score below 0.9;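 further: synchronized bursts across electrodes counted on days 5 7 9 12 and integrated as AUC; fit as a loss of signal meaning fewer network spikes than DMSO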). In a few lines:
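Extracellular recordings from 16-electrode wells track network formation in rat cortical cultures under continuous treatment from plating. The endpoint is network spike number, expressed as AUC across DIV 5–12 relative to DMSO vehicle.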

Test [21] is described as follows: CCTE_Shafer_MEA_dev_network_spike_peak: CCTE's Neural Network Formation Assay for Mean Number of Electrodes in Network Spike, Shafer Lab (AID 2284049; active means hit-call score of the fitted dose curve at least 0.9, where 1 is the maximum; inactive means score below 0.9;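 further: fitted for loss of signal meaning fewer electrodes in network spikes than DMSO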). In a few lines:
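Continuous 12-day exposure of rat cortical cultures, starting at plating, on MEA plates. Endpoint: electrodes participating in network-spike peaks, AUC across DIV 5–12, DMSO as negative control.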

Test [22] in a line: CCTE_Shafer_MEA_dev_spike_duration_mean: CCTE's Neural Network Formation Assay for Mean Spike Duration, Shafer Lab (AID 2284051; active means hit-call score of the fitted dose curve at least 0.9, where 1 is the maximum; inactive means score below 0.9;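 further: mean network spike duration pooled as area under curve over DIV 5 to 12 recordings; potency for a decrease in mean network spike duration versus DMSO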). In a few lines: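 Primary rat cortical neurons on 16-electrode MEA wells (PEI-coated, laminin in plating drop), exposed from plating through DIV 12 with compound renewed at DIV 5 and 9. Mean network-spike duration recorded DIV 5, 7, 9, 12; trapezoidal AUC across days, DMSO baseline.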

Test [23] is described as follows: CCTE_Shafer_MEA_dev_network_spike_duration_std: CCTE's Neural Network Formation Assay for Standard Deviation of Network Spike Duration, Shafer Lab (AID 2284052; active means hit-call score of the fitted dose curve at least 0.9, where 1 is the maximum; inactive means score below 0.9;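 further: area under curve of spike duration SD across recording days 5 to 12; hits are decreases in network spike duration SD versus DMSO vehicle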). In a few lines: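 Primary rat cortical neurons on PEI-coated 16-electrode MEA wells, exposed from plating day 0 through day 12 with compound renewed at DIV 5 and 9. Network spike duration SD recorded on days 5, 7, 9, 12, collapsed as trapezoidal AUC; loss-of-signal fit versus DMSO.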

Test [24] can be described thus: CCTE_Shafer_MEA_dev_per_network_spike_spike_number_mean: CCTE's Neural Network Formation Assay for Mean Number of Spikes in a Network Spike, Shafer Lab (AID 2284053; active means hit-call score of the fitted dose curve at least 0.9, where 1 is the maximum; inactive means score below 0.9). The procedure, abridged:
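Primary rat cortical neurons on 48-well, 16-electrode MEA plates were exposed from plating to DIV 12, with dosing renewed on DIV 5 and 9. Spikes per network spike (0.05 s peak window) were recorded on DIV 5, 7, 9 and 12 and collapsed as trapezoidal AUC versus DMSO.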

The nature of test [25]: CCTE_Shafer_MEA_dev_per_network_spike_spike_percent: CCTE's Neural Network Formation Assay for Percent of Spikes in a Network Spike, Shafer Lab (AID 2284054; active means hit-call score of the fitted dose curve at least 0.9, where 1 is the maximum; inactive means score below 0.9). In a few lines:
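Developing networks of rat cortical neurons are dosed at day 0 and recorded extracellularly four times up to day 12. The endpoint is the area under the curve of percent spikes in network spikes, fitted in the negative direction relative to DMSO.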

Test [26] is described as follows: CCTE_Shafer_MEA_dev_LDH: CCTE's Lactate Dehydrogenase Assay for Cytotoxicity in the Neural Network Formation Assay, Shafer Lab (AID 2284068).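 Further: exposure for twelve days from plating with re-dosing on DIV 5 and 9.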 In a few lines: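 Primary rat cortical neurons were plated on PEI/laminin MEA plates and exposed from day 0 for twelve days, with compound renewed at DIV 5 and 9. Cytotoxicity was determined by spectrophotometric LDH assay relative to DMSO.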

Values joined by “and” are separate entries in the source; they are usually repeats but may differ in a detail not shown here. Equal entries are not always repeated. Results filed as inconclusive are left out. More than one record can exist for a structure, and the calls need not agree. Active and inactive are the calls of the source. How the source made its calls, unless noted: active means hit-call score of the fitted dose curve at least 0.9, where 1 is the maximum; inconclusive means response in the unintended direction; inactive means score below 0.9.

Cellular tumor antigen p53 (Homo sapiens), sequence (P04637 whole entry, looked up): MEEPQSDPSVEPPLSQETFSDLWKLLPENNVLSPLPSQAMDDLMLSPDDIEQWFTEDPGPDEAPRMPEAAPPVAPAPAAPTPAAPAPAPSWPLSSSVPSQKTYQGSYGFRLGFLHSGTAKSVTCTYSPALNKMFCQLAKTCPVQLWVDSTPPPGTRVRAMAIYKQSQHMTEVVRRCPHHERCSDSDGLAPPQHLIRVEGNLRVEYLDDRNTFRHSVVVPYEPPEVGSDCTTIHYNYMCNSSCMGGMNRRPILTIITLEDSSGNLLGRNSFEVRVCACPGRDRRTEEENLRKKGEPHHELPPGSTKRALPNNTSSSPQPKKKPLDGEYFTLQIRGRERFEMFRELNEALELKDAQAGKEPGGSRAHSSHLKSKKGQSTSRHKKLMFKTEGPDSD

Turning to `Oc1ccc(OCc2ccccc2)cc1`, the AC50 is 25.1 µM (active) and 9.17 µM (active) in [1]; 25.7 µM (active) and 10.9 µM (active) in [3]; 9050 nM (active) in [7]. For the same compound, the compound was classed as inactive in test [2], in test [4], in test [5], in test [6], in [7] and in [8]. In [9], the result was inactive.
Take `CC[C@H](C)C(=O)O[C@H]1CCC=C2C=C[C@H](C)[C@H](CC[C@@H]3C[C@@H](O)CC(=O)O3)[C@H]21`: the result in test [1], in test [2], in test [3], in [4], in test [5] and in test [6] was inactive. The outcome in test [7], in test [17] and in test [19] was inactive. In addition, the AC50 in [10] was 8.02 nM (active) and 2.39 nM (active); in test [11], 1.41 µM (active) and 8.96 µM (active); in test [12] it was 1.4 µM (active) and 2.83 µM (active); in test [13], 1.15 µM (active) and 875 nM (active); in test [14], 253 nM (active) and 2.69 µM (active); in test [15], 924 nM (active) and 911 nM (active). Moreover, the AC50 is 3.11 µM (active) and 8.52 µM (active) in test [16]; 3.03 µM (active) and 2.52 µM (active) in test [18]; 696 nM (active) in test [19]; 71.9 nM (active) and 226 nM (active) in test [20]; 960 nM (active) and 912 nM (active) in test [21]; 1.05 µM (active) and 983 nM (active) in test [22]. Besides, the concentration at half-maximal activity (AC50) in [23] was 665 nM (active) and 700 nM (active); in test [24] it was 940 nM (active) and 915 nM (active); in [25], 277 nM (active) and 554 nM (active); in [26], 215 nM (active).
As for `COc1ccc(C(=O)c2ccc(C)cc2)c(O)c1`, the outcome in test [1], in [2], in [3], in test [4], in test [5] and in [6] was inactive. In addition, the outcome in test [7] was inactive.

The AC50 is the midpoint of the concentration-response curve, whichever way the signal moves.
